# According to the supplement of paper PMC6555819:
# Key:
# Assay in all cases: PBM binding z-score (relative to random genomic background probes); higher = stronger binding; sequences stand for … in GC…GCGATTGACAGCGTAGAATGAAGG
# [1] = system: FXR:RXRa (NR concentration 270 nM, RXRa partner concentration 90 nM)
# Summary of the method: (§1)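 Custom Agilent 4×180K protein-binding microarrays carried double-stranded probes, each with a 34-nt variable region. These regions held direct-repeat seeds, single-nucleotide variants, half-site ablations and random human genomic background sequences. Ligand-free nuclear receptor dimers were incubated on the arrays for 1 h, antibodies against each partner (one per run) detected binding, and scanned fluorescence was regression-normalized. Binding z-scores take the random background probes as reference.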
# [2] = system: LXRa:RXRa (NR concentration 270 nM, RXRa partner concentration 90 nM)
# Summary of the method: as §1
# [3] = system: LXRa homodimer (NR concentration 270 nM)
# Summary of the method: as §1
# [4] = system: LXRb:RXRa (NR concentration 270 nM, RXRa partner concentration 90 nM)
# Summary of the method: as §1
# [5] = system: LXRb homodimer (NR concentration 270 nM)
# Summary of the method: as §1
# [6] = system: PPARa:RXRa (NR concentration 270 nM, RXRa partner concentration 90 nM)
# Summary of the method: as §1
# [7] = system: PPARg:RXRa (NR concentration 180 nM, RXRa partner concentration 90 nM)
# Summary of the method: as §1
# [8] = system: PPARg:RXRa 270nM:90nM, anti-RXR (NR concentration 270 nM, RXRa partner concentration 90 nM)
# Summary of the method: as §1
# [9] = system: PPARg:RXRa 30nM:10nM, anti-RXR (NR concentration 30 nM, RXRa partner concentration 10 nM)
# Summary of the method: as §1
# [10] = system: PPARg:RXRa 90nM:30nM, anti-RXR (NR concentration 90 nM, RXRa partner concentration 30 nM)
# Summary of the method: as §1
# [11] = system: PPARg:RXRa DBDmut IVT, anti-RXR (DBD mutation: RXRa K156A/R161A, NR concentration 270 nM, RXRa partner concentration 90 nM)
# Summary of the method: as §1
# [12] = system: PPARg:RXRa IVT, anti-PPARg (NR concentration 270 nM, RXRa partner concentration 90 nM)
# Summary of the method: as §1
# [13] = system: PPARg DBDmut:RXRa IVT, anti-PPARg (DBD mutation: PPARg1 K132A/R137A, NR concentration 270 nM, RXRa partner concentration 90 nM)
# Summary of the method: as §1
# [14] = system: PPARg DBDmut IVT, anti-PPARg (DBD mutation: PPARg1 K132A/R137A, NR concentration 270 nM)
# Summary of the method: as §1
# [15] = system: PPARg homodimer (NR concentration 180 nM)
# Summary of the method: as §1
# [16] = system: PXR:RXRa (NR concentration 270 nM, RXRa partner concentration 90 nM)
# Summary of the method: as §1
# [17] = system: PXR homodimer (NR concentration 270 nM)
# Summary of the method: as §1
# [18] = system: RARa:RXR (NR concentration 270 nM, RXRa partner concentration 90 nM)
# Summary of the method: as §1
# [19] = system: RARa homodimer (NR concentration 270 nM)
# Summary of the method: as §1
# [20] = system: RARb:RXRa (NR concentration 270 nM, RXRa partner concentration 90 nM)
# Summary of the method: as §1
Sequence,PBM binding z-score [1],PBM binding z-score [2],PBM binding z-score [3],PBM binding z-score [4],PBM binding z-score [5],PBM binding z-score [6],PBM binding z-score [7],PBM binding z-score [8],PBM binding z-score [9],PBM binding z-score [10],PBM binding z-score [11],PBM binding z-score [12],PBM binding z-score [13],PBM binding z-score [14],PBM binding z-score [15],PBM binding z-score [16],PBM binding z-score [17],PBM binding z-score [18],PBM binding z-score [19],PBM binding z-score [20]
CGTCGAAGTTCAAGGTAACGTAACAGAAAGCAGC,2.59,2.34,-0.0774,1.38,-0.503,2.51,1.18,1.48,0.235,0.847,-0.377,0.326,0.134,-0.191,0.722,2.28,0.897,1.5,-0.214,3.38
CAAACTAGGTCACCGGAAGGTCAAACTCCGCATG,6.33,6.34,6.11,5.67,1.82,6.19,9.8,7.8,6.23,7.86,8.32,8.83,5.1,4.65,8.25,6.17,2.46,7.35,2.71,5.14
CCGATTGGGGCAAGGTTACCATAACGCACAGCCA,0.189,0.481,-0.246,0.649,-1.05,1.28,1.44,1.49,0.0472,0.943,1.32,1.29,-0.839,-0.45,0.0331,0.36,-0.458,0.793,-0.365,1.67
TAATATAGGTAATACAGGTGAAAGTCGGCATCTA,0.455,1.04,0.599,0.603,0.797,2.57,3.18,3,2,2.17,5.72,5.56,2.44,1.91,1.32,0.362,0.607,0.476,1.83,0.621
AGAACGAGGGCCATGAGTTGATAGCACGGGTGGC,-0.356,-0.437,-0.767,-0.687,-0.764,-0.163,0.614,-0.0464,-0.464,-0.23,0.174,0.141,-0.382,0.0603,-0.217,0.118,-0.232,-0.375,-0.362,0.632
GGAACGAGGGCAATTTGATAGCAGAGTTTGATGG,0.502,0.242,-0.405,0.427,-0.315,1,1.04,0.751,0.15,0.401,3.43,2.2,-0.942,-0.307,0.234,0.484,0.475,0.401,-0.342,1.64
GCTTGTAGATCAAGGTTACGAAAGACTAAGCTAA,0.195,1.01,-0.347,0.883,-0.378,1.97,0.804,1.64,0.408,1.13,1.65,1.67,-0.122,-0.483,0.354,0.724,-0.00407,1.23,0.273,0.947
GCTTACGGGTCATAGGTTATAGCATGAATAGAAT,5.98,4.32,0.326,4.2,0.262,5.87,9.25,7.94,6.8,8.53,3.9,5.19,2.06,1.56,2.24,3.94,0.0944,5.79,0.0988,3.51
CCGACTGGGGAAAAGGTTACCATACTCAGTACGA,0.132,0.716,-0.0897,1.29,-0.67,3.82,6.95,7.47,6.02,8.23,0.816,2.89,-0.258,-0.129,1.18,0.978,-0.181,1.8,0.0679,1.59
ATACCAAGGTGATCGTGAGGTCGTTCATACTAAC,2.05,1.58,1.23,1.4,0.148,1.53,0.472,0.354,-0.0192,-0.0407,0.587,1.54,0.827,0.877,1.15,3.23,2.03,2.01,0.612,1.5
CCGAATGGGGCAAAGGTTACCATACTCAGTACGA,1.99,1.85,0.278,2.51,-0.456,4.58,9.1,7.67,7.02,7.87,2.16,4.5,0.22,0.313,1.22,2.57,0.114,3.86,0.85,2.46
CATACAGGGTCAGCTAGCCCAGAGTAGGGACGGC,4.68,3.03,-0.244,2.21,0.0889,4.36,3.35,2.84,0.528,1.8,0.792,2.19,0.206,-0.0933,1.48,2.1,-0.17,3.11,0.642,4.01
TGAATAAGGTTAAAGATCAGGGAACGTGGCGTCG,2.83,2.57,0.114,1.71,0.337,3.91,4.41,5.68,4.08,5.9,1.52,2.45,0.601,0.358,1.06,1.73,0.429,3.27,0.953,2.35
TCTGCAAGGTCAACGATGGTCAGCTAATCTGCTA,6.64,5.29,0.751,4.06,0.582,5.41,4.78,4.95,2.86,4.09,3.02,3.91,-0.02,-0.552,2.84,4.57,0.31,4.65,0.319,5.27
CCGACTGGGGCTGAAAGGTTACCATACCATCCGG,0.294,0.581,-0.00145,0.846,-1.11,1.76,0.998,1.93,0.223,1.31,-0.623,-0.162,-1.05,-1.01,0.352,1.1,-0.23,1.85,-0.057,1.46
CATACAGGGTCAGCGAGGCCAGAGTAGGGACGGC,5.13,3.36,-0.392,2.27,-0.0459,5,4.21,3.65,0.828,2.12,0.932,2.99,0.657,0.403,1.75,3.02,0.862,3.03,0.389,4.24
ATATCAAGGTGATCGTGAGGTCGTTGATACTAAC,1.97,1.33,0.367,1.31,0.595,1.82,0.923,0.763,0.0904,0.846,1.67,2.27,1.01,1.33,0.347,3.24,1.18,2.03,0.406,1.69
CAAACTAGGTCACAGAGGTCAAAGCCCGTGCGTA,7.26,6.74,6.92,5.93,1.72,6.63,10.4,8.24,7,8.42,8.71,9.13,4.98,2.72,4.59,6.66,10.8,7.48,2.65,5.27
CGTCAAAGTTCAGCTAAGGTAACGTAAAGCACGC,4.58,4.17,1.68,2.31,0.319,3.68,3.16,3.94,1.03,2.96,0.23,1.25,0.517,-0.309,1.44,4,1.56,3.29,1.13,4.65
ACAGACAGGAGAGTGAAGGTAACTCAGCTGGACG,0.399,-0.127,-0.128,0.0952,0.885,0.0627,0.928,0.616,0.213,0.343,-0.0669,0.0769,0.725,0.294,0.433,0.0985,0.114,0.228,0.297,0.198
CTCGAAAGGTCGTGCTGAGGTGAGTATACCAAAC,4.89,3.82,0.000478,3.31,-0.153,4.82,2.58,3.85,1.23,2.67,0.827,1.96,0.22,0.0024,1.84,3.61,0.222,4.16,-0.373,3.93
TATACAGGGTCAACGGCCAGAGTACGAATGTCGA,6.91,5.76,2.15,4.65,2.1,5.54,6.79,6,3.43,5.19,2.91,4.6,4.74,3.03,4.05,3.93,0.74,5.15,1.33,4.52
CAAACTAGGTCAAGGTCACAGTCGGTTTGTGCCA,6.76,5.24,3.28,4.15,0.607,6.25,9.88,8.18,6.72,8.13,8.39,8.56,6.22,2.94,5.11,5.3,1.75,5.94,1.99,5.17
TCTTGTACATCAGCAGGTTAAGAAAGCTGGCCAA,0.22,0.475,-0.073,0.542,0.127,0.883,-0.203,1.47,2.81,2.33,1.51,0.722,-0.0534,0.403,-0.0357,0.478,-0.155,0.59,0.183,0.473
AGAATGAGGTTATGCGTAGATCAGGGAAGAAAGT,1.66,1.51,-0.231,1.31,-0.169,3.1,1.44,2,0.664,1.12,2.31,2.01,0.845,0.71,0.621,0.966,0.308,1.32,0.403,1.57
GGAACGAGGGCAAGATGATAGCAGAGTTTGATGG,0.506,0.313,-0.287,0.0342,-0.415,1.25,1.39,0.84,0.0817,0.398,3.59,2.4,-0.698,-0.398,0.136,0.418,0.432,0.145,0.345,2.19
GTAACGAGGGCATTCGAGTTGATAGCATGGCGAT,1.83,1.91,-0.134,0.286,-0.321,1.72,1.12,0.912,0.115,0.712,3.16,2.66,0.308,-0.0825,-0.229,3.76,2.23,0.683,-0.277,1.89
CTAGACAGGTGAGAAGGTAACTCAGCCTCGATTA,-0.0745,-0.0361,-0.246,-0.171,-0.733,0.677,0.508,0.818,0.0715,0.577,0.878,0.891,0.184,-0.714,0.258,-0.111,0.0997,-0.121,-0.138,0.44
CGCCAAAGTTCAAGGTAACGTAACAGAAAGCAGC,6.49,5.62,3.2,3.55,0.961,5.17,4,4.83,1.8,3.27,0.89,1.7,0.701,0.562,1.95,4.18,2.34,3.4,1.12,5.28
